Compounds without any hit were thinned out: in the full panel of roughly 83,000, 20% have a hit.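 The endpoint reported here, percent growth, reads 100 for growth as untreated, 0 for no net growth and -100 for all cells dead.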 Activity calls are given as the source filed them.

The assay deals with SK-OV-3 ovarian. Briefly: NCI-60 one-dose screen, 48 h (100 = growth as untreated, 0 = no growth, -100 = all killed). To be noted: 10 µM unless noted. The procedure: Growth inhibition of the SK-OV-3 human tumor cell line is measured as a screen for anti-cancer activity. Cells are grown in 96 well plates and exposed to the test compound for 48 hours. Compounds are tested at a single concentration, which is 10^-5 M for most compounds. The reported endpoint is percent growth (GI% or GIPRCNT), where numbers from 0 - 100% represent growth inhibition, and numbers from -100% - 0 represent cell death. For example, a value of 40 represents 60% growth inhibition. A value of 0 means no net growth occurred over the course of the experiment. A value of -40 indicates 40% of cells at the beginning of the experiment died by the end of the experiment. A value of -100 means all cells are dead at the end of the experiment.
NCI-60 Human Tumor Cell Lines Screen was performed using the standard one-dose NCI protocol, which is described in more detail at https://dtp.cancer.gov/discovery_development/nci-60/default.htm.
Compounds with GIPRCNT values below 10 were considered active. Activity score was based on GIPRCNT using the following formula: […]
Score is 0 for GIPRCNT values of 100 or above, 50 for GIPRCNT values of 0, and 100 for GIPRCNT values of -100.
For the molecule `N#CC1C(C#N)C(C(=O)c2ccc(Br)cc2)N2c3ccccc3C=CC12` (stereo not given), the growth is 79.4% (inactive).

`Fc1ccc2c(-c3cncn3CCc3ccccc3)c[nH]c2c1`: the growth was 97.6% (inactive). Regarding `COc1cc(C2=NN(C(C)=O)C(c3cc(OC)c(OC)c(OC)c3)C2)ccc1O` (stereo not given), the growth is 30.3% (inactive). With `COc1cc2c(=O)n(CCCN(C)C)c3c4cc5c(cc4ccc3c2cc1OC)OCO5` the figure was 102% (inactive); with `CCSCC1CC(O)(c2ccccc2)CC(c2ccc(F)cc2)O1` (stereo not given), 25.9% (inactive). With `O=C1Nc2cc(-c3ccc(NC(=O)c4ccccc4)cc3)ccc2/C1=C/c1ccc[nH]1` the figure was 110% (inactive). With `CCc1c(Cl)nc(N)nc1Nc1ccc(C)c(C)c1` the figure was 109% (inactive); with `NS(=O)(=O)c1ccc(CCn2c(SCC(=O)c3ccc(Cl)cc3)nc3ccccc3c2=O)cc1`, 107% (inactive); with `O=S(=O)(NCCNc1nccc(-c2c(-c3cccc(O)c3)nc3occn23)n1)c1cccc(F)c1`, 91.8% (inactive). `CCOC(=O)c1cc(C(=O)c2ccc(OC)c(OC)c2)n2c1ccc1ccccc12`: the growth was 93% (inactive). For `CCCOC(=O)N[C@H]1CCc2c(Cl)c(OC)c(OC)c(OC)c2-c2ccc(SC)c(=O)cc21` the value was 38.3% (inactive); for `NC1[C@H](c2c[nH]c3ccccc23)c2c([nH]c3ccccc23)[C@H]1c1c[nH]c2ccccc12` (stereo not given in full), 115% (inactive). For `N#CC1=C(N)Oc2c(cnn2-c2ccc([N+](=O)[O-])cc2[N+](=O)[O-])C1c1ccccc1` (stereo not given) the value was 112% (inactive); for `CC(c1ccccc1)C(C(=O)c1ccccc1)c1ccccc1` (stereo not given), 101% (inactive); for `C=C1C(=O)O[C@H]2[C@H]1CC/C(CNC(=O)CCc1ccc(OC)cc1)=C\CC[C@@]1(C)O[C@@H]21`, 103% (inactive).

`COc1ccc(/C=C/c2nc(Nc3ccc(S(=O)(=O)Nc4cc(C)on4)cc3)c3ccccc3n2)cc1`: the growth was 77.4% (inactive). For `COc1cccc(-c2nc3occn3c2-c2ccnc(NCCNS(=O)(=O)c3ccc(C(F)(F)F)cc3)n2)c1` the value was 103% (inactive); for `O=C(c1nnc(Nc2ccccc2Br)o1)c1c[nH]c2ccccc12`, 83% (inactive); for `COc1cc(/C=C\c2cc(OC)c(OC)c(OC)c2)cc(N)c1OC`, 92.2% (inactive). With `N#CC(C#N)=Cc1cc2ccccc2nc1Oc1ccc(C(F)(F)F)cc1` the figure was 88.6% (inactive); with `C#Cc1cccc(NC(=O)c2cccc(NC(=O)CCl)c2)c1`, 56.4% [8.25 µM] (inactive). Regarding `O=C1Nc2cc(-c3ccc(NS(=O)(=O)c4ccccc4)cc3)ccc2/C1=C/c1ccc[nH]1`, the growth is 79.1% (inactive). For `COc1cc2oc(-c3cccc(C(=O)Nc4ccc(Cl)cc4)c3)cc(=O)c2c(O)c1OC` the value was 58.3% (inactive); for `COc1ccc(C(=O)c2nc3ccccc3n2CC(=O)c2ccc(Cl)cc2)cc1`, 107% (inactive); for `Cc1cnc(C(=O)Nc2nc3ccc(S(=O)(=O)Nc4ccc(C(C)(C)C)cc4)cc3[nH]2)cn1`, 43% (inactive). With `CN(C)CCn1c2ccc(Br)cc2c2nc3ccccc3nc21` the figure was 50.8% (inactive). For `C=C(C)[C@@H]1CC[C@]2(C(=O)N[C@@H](Cc3ccccc3)C(=O)OC)CC[C@]3(C)[C@H](CC[C@@H]4[C@@]5(C)CCC(=O)C(C)(C)[C@@H]5CC[C@]43C)[C@@H]12` the value was 98.8% (inactive). For `CCCCCCNC(=O)Nc1ccc2cc3ccc(NC(=O)NCCCCCC)cc3nc2c1`, the growth was 13.2% (inactive).

In the case of `COc1cc(NC(C)CCCNC(=O)CCC(=O)NCCCNCCCCCCCCNCCCNC(=O)CCC(=O)NCCCC(C)Nc2cc(OC)cc3cccnc23)c2ncccc2c1` (stereo not given), the growth is 97.9% (inactive).

As to `Cc1ccc(CNc2c3ccccc3nc3cc(NC(=O)CCN4CCCC4)ccc23)cc1`, the growth is 42.5% (inactive). Regarding `COc1ccc(C(=O)c2cc(C)c(OC)c(C)c2)c(OC)c1NC(C)=O`, the growth is 11% (inactive). With `COc1cc2nc(-c3ccc(C(F)(F)F)cc3)cc(OCCN3CCCCC3)c2cc1OC` the figure was 83.7% (inactive); with `CCOC(=O)Oc1c(OC)cc(C(=O)c2ccc(OC)c(OC(=O)CCl)c2OC)cc1OC`, 19.7% (inactive); with `Cc1cccc(NC(=O)Nc2ccc(-n3cnc4cc(-c5ccc(O)cc5)ccc43)cc2)c1`, 60.3% (inactive). With `Cc1ccc(/C=N/NC(=O)CSc2nc3ccccc3c(=O)n2Cc2ccc(S(N)(=O)=O)cc2)cc1` the figure was 103% (inactive). With `CN1CCN(C(=O)[C@]23CCC(C)(C)C[C@H]2C2=CC[C@@H]4[C@@]5(C)C/C(=C/c6cccnc6)C(=O)C(C)(C)[C@@H]5CC[C@@]4(C)[C@]2(C)CC3)CC1` the figure was 83.8% (inactive); with `NCCCCCCNc1cc(-c2cccc(OC(F)(F)F)c2)nc2ccc(N3CCCC3)cc12`, 93.6% (inactive). Turning to `CNC(=O)c1cccc(Cn2nc(C)c(NC(=O)c3ccc(COc4ccc(C(F)(F)F)cc4C)cc3)c2C)n1`, the growth is 74% (inactive). On to `CCCCCN1C=C/C(=C\C(=O)N(C)c2ccc(Oc3ccccc3)cc2)c2ccccc21`, for which the growth is 87.3% (inactive). Take `O=C(/C=C/c1c(-c2ccc(Cl)cc2)nn(-c2ccccc2)c1C(F)(F)F)c1ccc(Cl)cc1`: the growth was 82.7% (inactive).

Source of the values: PubChem BioAssay (NCI).
